In ChEMBL document CHEMBL2218924, “A broad activity screen in support of a chemogenomic map for kinase signalling research and drug discovery” (Biochem J, 2013):

What was measured:
[1] = target: MAP kinase-activated protein kinase 2 (Homo sapiens) (UniProt P49137); conditions: at 10 µM
[2] = target: MAP kinase-activated protein kinase 3 (Homo sapiens) (UniProt Q16644); conditions: at 10 µM
[3] = target: Serine/threonine-protein kinase MARK1 (Homo sapiens) (UniProt Q9P0L2); conditions: at 1 µM
[4] = target: Serine/threonine-protein kinase MARK1 (Homo sapiens) (UniProt Q9P0L2); conditions: at 10 µM
[5] = target: Dual specificity mitogen-activated protein kinase kinase 1 (Homo sapiens) (UniProt Q02750); conditions: at 1 µM
[6] = target: Dual specificity mitogen-activated protein kinase kinase 1 (Homo sapiens) (UniProt Q02750); conditions: at 10 µM
[7] = target: Maternal embryonic leucine zipper kinase (Homo sapiens) (UniProt Q14680); conditions: at 1 µM
[8] = target: Maternal embryonic leucine zipper kinase (Homo sapiens) (UniProt Q14680); conditions: at 10 µM
[9] = target: Misshapen-like kinase 1 (Homo sapiens) (UniProt Q8N4C8); conditions: at 1 µM
[10] = target: Misshapen-like kinase 1 (Homo sapiens) (UniProt Q8N4C8); conditions: at 10 µM

Sequence of Maternal embryonic leucine zipper kinase (Homo sapiens) (Q14680 whole entry, looked up): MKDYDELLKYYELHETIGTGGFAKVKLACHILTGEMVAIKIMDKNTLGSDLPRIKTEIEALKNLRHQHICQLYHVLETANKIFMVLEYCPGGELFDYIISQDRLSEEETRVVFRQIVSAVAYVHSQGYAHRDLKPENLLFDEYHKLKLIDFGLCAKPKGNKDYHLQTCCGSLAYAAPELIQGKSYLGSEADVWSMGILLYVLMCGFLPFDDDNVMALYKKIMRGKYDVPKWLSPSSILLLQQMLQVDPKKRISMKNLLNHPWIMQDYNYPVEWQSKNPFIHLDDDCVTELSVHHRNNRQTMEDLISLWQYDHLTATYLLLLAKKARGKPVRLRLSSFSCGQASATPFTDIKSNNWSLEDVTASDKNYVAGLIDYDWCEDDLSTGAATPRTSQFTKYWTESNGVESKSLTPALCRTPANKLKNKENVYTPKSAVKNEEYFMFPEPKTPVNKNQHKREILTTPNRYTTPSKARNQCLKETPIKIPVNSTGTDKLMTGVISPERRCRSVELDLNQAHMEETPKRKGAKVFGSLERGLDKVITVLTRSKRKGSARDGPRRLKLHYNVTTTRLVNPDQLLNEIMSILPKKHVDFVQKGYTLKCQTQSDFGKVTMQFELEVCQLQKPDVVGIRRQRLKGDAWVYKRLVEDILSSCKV
Sequence of Misshapen-like kinase 1 (Homo sapiens) (Q8N4C8 whole entry, looked up): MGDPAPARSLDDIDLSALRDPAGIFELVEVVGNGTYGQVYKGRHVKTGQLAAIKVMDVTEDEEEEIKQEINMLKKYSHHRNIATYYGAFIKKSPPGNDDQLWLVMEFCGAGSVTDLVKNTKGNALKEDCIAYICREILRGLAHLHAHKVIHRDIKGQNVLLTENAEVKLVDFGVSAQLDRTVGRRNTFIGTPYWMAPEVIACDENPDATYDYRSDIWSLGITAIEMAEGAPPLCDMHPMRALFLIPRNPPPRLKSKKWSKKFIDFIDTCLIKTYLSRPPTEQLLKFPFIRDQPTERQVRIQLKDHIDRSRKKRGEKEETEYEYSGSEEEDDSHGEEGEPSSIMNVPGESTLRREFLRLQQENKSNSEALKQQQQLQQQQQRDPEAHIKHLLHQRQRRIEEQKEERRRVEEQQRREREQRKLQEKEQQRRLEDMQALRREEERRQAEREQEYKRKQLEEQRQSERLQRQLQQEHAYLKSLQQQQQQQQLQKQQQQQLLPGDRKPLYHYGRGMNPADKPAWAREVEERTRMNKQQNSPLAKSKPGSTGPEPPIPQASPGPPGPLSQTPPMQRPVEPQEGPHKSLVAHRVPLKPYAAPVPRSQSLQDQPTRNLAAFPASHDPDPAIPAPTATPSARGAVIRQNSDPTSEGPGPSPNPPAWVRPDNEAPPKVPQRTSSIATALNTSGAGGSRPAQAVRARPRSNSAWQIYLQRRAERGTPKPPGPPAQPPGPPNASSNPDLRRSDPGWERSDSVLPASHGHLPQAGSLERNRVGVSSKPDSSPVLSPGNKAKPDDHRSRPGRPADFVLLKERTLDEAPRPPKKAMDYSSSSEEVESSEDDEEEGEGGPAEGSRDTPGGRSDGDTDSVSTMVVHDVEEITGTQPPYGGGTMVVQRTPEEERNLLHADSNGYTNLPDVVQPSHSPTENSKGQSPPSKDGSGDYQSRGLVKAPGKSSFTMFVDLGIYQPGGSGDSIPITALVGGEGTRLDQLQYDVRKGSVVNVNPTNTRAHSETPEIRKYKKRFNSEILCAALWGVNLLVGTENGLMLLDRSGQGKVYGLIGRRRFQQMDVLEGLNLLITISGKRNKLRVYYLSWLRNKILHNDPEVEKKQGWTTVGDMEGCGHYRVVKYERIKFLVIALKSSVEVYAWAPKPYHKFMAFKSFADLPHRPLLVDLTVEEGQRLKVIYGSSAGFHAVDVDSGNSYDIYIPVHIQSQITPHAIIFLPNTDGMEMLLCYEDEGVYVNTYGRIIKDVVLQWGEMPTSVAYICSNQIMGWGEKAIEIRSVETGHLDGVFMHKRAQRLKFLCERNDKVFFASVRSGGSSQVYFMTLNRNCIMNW
Sequence of Dual specificity mitogen-activated protein kinase kinase 1 (Homo sapiens) (Q02750 whole entry): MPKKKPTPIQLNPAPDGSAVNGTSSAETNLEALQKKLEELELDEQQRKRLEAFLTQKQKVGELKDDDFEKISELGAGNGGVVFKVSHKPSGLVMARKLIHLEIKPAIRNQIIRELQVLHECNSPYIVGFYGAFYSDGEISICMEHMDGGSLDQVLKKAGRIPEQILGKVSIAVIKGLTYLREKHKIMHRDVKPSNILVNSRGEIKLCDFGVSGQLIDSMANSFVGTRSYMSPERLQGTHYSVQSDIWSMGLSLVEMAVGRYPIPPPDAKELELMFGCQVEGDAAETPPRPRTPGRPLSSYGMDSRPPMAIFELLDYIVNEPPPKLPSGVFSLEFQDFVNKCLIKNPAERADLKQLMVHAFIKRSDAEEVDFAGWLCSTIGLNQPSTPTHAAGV
Sequence of MAP kinase-activated protein kinase 2 (Homo sapiens) (P49137 whole entry, looked up): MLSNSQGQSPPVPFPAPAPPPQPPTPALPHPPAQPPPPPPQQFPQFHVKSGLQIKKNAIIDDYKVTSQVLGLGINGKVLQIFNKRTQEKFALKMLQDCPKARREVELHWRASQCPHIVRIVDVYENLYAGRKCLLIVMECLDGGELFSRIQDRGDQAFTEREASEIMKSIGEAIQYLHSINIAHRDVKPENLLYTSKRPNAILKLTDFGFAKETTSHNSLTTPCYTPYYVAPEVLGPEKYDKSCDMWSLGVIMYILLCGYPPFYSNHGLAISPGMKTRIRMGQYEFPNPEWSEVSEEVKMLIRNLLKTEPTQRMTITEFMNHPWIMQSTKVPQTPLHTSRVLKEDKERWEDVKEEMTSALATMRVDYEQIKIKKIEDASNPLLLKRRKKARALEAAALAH
Sequence of Serine/threonine-protein kinase MARK1 (Homo sapiens) (Q9P0L2 whole entry, looked up): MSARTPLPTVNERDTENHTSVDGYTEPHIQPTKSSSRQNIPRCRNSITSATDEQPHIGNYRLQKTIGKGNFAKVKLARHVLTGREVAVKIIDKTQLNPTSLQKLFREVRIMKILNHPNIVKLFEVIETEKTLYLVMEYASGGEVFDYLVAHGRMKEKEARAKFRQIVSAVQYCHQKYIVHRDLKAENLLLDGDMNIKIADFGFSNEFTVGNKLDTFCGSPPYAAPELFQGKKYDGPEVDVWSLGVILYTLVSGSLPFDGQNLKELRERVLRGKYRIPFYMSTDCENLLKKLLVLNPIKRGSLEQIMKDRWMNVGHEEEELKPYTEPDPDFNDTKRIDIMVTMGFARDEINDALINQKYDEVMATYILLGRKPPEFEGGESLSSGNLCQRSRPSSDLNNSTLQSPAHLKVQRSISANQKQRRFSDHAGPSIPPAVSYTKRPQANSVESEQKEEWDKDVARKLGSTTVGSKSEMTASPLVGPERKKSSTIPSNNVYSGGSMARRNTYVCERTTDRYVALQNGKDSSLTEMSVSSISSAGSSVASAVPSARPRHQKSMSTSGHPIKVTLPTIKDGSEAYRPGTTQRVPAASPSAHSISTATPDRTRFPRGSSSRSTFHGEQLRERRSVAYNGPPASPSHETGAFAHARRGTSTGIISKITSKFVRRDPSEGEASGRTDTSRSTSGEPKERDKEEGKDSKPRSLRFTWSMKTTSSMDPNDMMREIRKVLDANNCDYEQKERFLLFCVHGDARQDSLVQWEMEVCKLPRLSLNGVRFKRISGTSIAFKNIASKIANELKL
Sequence of MAP kinase-activated protein kinase 3 (Homo sapiens) (Q16644 whole entry, looked up): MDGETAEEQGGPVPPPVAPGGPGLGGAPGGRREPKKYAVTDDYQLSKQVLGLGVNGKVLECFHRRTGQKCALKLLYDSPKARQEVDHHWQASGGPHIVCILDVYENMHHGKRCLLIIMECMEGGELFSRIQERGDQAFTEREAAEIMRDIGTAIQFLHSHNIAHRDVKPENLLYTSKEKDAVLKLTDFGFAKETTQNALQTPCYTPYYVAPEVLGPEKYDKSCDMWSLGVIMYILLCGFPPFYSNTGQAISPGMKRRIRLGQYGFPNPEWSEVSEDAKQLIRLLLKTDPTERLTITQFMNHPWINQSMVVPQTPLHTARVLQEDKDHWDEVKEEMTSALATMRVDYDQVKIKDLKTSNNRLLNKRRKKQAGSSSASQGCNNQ

| Structure (SMILES) | residual activity [1] [%] | residual activity [2] [%] | residual activity [3] [%] | residual activity [4] [%] | residual activity [5] [%] | residual activity [6] [%] | residual activity [7] [%] | residual activity [8] [%] | residual activity [9] [%] | residual activity [10] [%] |
| --- | --- | --- | --- | --- | --- | --- | --- | --- | --- | --- |
| CCN(CC)C(=O)c1ccc(Nc2nc(OCC3CCCCC3)c3nc[nH]c3n2)cc1 | 39 | 69 | 60 | 17 | 48 | 48 | 40 | 3 | 94 | 63 |
| O=C1NC(=O)c2cc(Nc3ccc(F)cc3)c(Nc3ccc(F)cc3)cc21 | 93 | 69 | 82 | 75 | 109 | 122 | 89 | 76 | 83 | 71 |
| O=c1cc(-c2cccc3c2Sc2ccccc2S3)oc(N2CCOCC2)c1 | 85 | 79 | 104 | 96 | 111 | 104 | 93 | 90 | 111 | 100 |
| O=C(Nc1cccc(Nc2nccc(Nc3cccc(C(F)(F)F)c3)n2)c1)C1CC1 | 100 | 107 | 93 | 50 | 106 | 77 | 61 | 63 | 87 | 59 |
| Oc1n[nH]c2nnc(-c3c(-c4ccccc4)nn4ccccc34)cc12 | 90 | 86 | 75 | 76 | 104 | 109 | 53 | 36 | 105 | 92 |
| O=C1Nc2ccccc2/C1=C1/Nc2ccccc2/C1=N\OCCC(O)CO (stereo not given) | 61 | 80 | 40 | 8 | 26 | 21 | 7 | 5 | 44 | 17 |
| Cn1cnc2cc3c(Nc4cccc(Br)c4)ncnc3cc21 | 94 | 87 | 102 | 94 | 91 | 88 | 92 | 103 | 103 | 75 |
| O=C1NC(=O)/C(=C/c2ccc3c(c2)OC(F)(F)O3)S1 | 87 | 81 | 100 | 76 | 114 | 109 | 114 | 82 | 85 | 73 |
| CO[C@H]1C[C@@H]2CC[C@@H](C)[C@@](O)(O2)C(=O)C(=O)N2CCCC[C@H]2C(=O)O[C@H]([C@H](C)C[C@@H]2CC[C@@H](O)[C@H](OC)C2)CC(=O)[C@H](C)/C=C(\C)[C@@H](O)[C@@H](OC)C(=O)[C@H](C)C[C@H](C)/C=C/C=C/C=C/1C | 115 | 133 | 78 | 71 | 132 | 97 | 88 | 97 | 81 | 74 |
| Nc1ccc2ncnc(NCCc3ccc(Oc4ccccc4)cc3)c2c1 | 106 | 105 | 87 | 62 | 99 | 101 | 63 | 40 | 101 | 82 |
| Cn1nc2c3c(cccc31)C(=O)c1ccccc1-2 | 73 | 66 | 76 | 62 | 95 | 91 | 67 | 59 | 93 | 80 |
| Ic1cccc(CSc2nnc(-c3ccncc3)o2)c1 | 67 | 82 | 4 | 5 | 69 | 77 | 24 | 13 | 98 | 95 |
| COc1ccc(C(=O)Nc2sc3c(c2C(N)=O)CCCC3)cc1OC | 88 | 79 | 81 | 81 | 120 | 101 | 78 | 78 | 95 | 92 |
| CN(C)CCCn1cc(C2=C(c3c[nH]c4ccccc34)C(=O)NC2=O)c2ccccc21 | 73 | 109 | 65 | 25 | 109 | 52 | 41 | 13 | 84 | 47 |
| Cc1ccc(NC2=CC(=O)c3sc(C)nc3C2=O)cc1 | 87 | 61 | 87 | 80 | 99 | 116 | 95 | 85 | 106 | 94 |
| CC[n+]1c(/C=C/N(C)c2ccccc2)n(-c2ccccc2)c2ccc(-c3nc4ccccc4s3)cc21 | 63 | 86 | 108 | 111 | 138 | 95 | 91 | 46 | 102 | 84 |
